The structures appear in SMILES notation.

The first assay relates to primary human airway basal cells (HBEC, luciferase-transduced). In words: proliferation (luciferase bioluminescence) Z score relative to plate mean; higher = more proliferation / more cells, active = 1.96 or more. The conditions noted are these: donor: 1; 0.5 µM; library: ENZO Libraries; 4 days. The protocol: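 Primary human bronchial epithelial (airway basal) cells from two donors, lentivirally transduced with pHIV-Luc-ZsGreen, were seeded at 2000 cells/well in 384-well plates in FAD medium with ENZO or Prestwick library compounds and cultured for 4 days. Luciferin was then added and bioluminescence was read as a measure of cell number. Relative light units were converted to Z scores against the plate, and the mean of triplicate wells is reported.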
For `N#CC(C#N)=Cc1cc(O)c(O)c(O)c1`, the proliferation was -0.0382 (inactive).

On to `N#CC(C#N)=Cc1cc(O)c(O)c([N+](=O)[O-])c1`, for which the proliferation was -0.414 (inactive).

Take `NCCc1ccc(S(=O)(=O)F)cc1`: the proliferation is -0.284 (inactive).

In the case of `N#C/C(=C\c1ccc(O)c(O)c1)C(N)=S`, the proliferation was -0.0372 (inactive).

Regarding `Cc1cc(O)c2c(=O)c3c(O)cc(O)c4c5c(O)cc(O)c6c(=O)c7c(O)cc(C)c8c1c2c(c34)c(c78)c65` [Hypericin], the proliferation is 0.248 (inactive).

On to `COC[C@H]1OC(=O)c2coc3c2[C@@]1(C)C1=C(C3=O)[C@@H]2CCC(=O)[C@@]2(C)C[C@H]1OC(C)=O` [Wortmannin], for which the proliferation is -1.04 (inactive).

`CC(=O)Oc1ccc(/C=C/c2cc(OC(C)=O)cc(OC(C)=O)c2)cc1` [Triacetylresveratrol]: the proliferation is 1.28 (inactive).

As for `C/C(O)=C(\C#N)C(=O)Nc1cc(Br)ccc1Br`, the proliferation was 0.22 (inactive).

For the compound `CC(=O)c1c(O)c(C)c(O)c(Cc2c(O)c3c(c(C(=O)/C=C/c4ccccc4)c2O)OC(C)(C)C=C3)c1O` [Rottlerin], the proliferation is 0.583 (inactive).

On to `N[C@@H]1C[C@H]1c1ccccc1.N[C@H]1C[C@@H]1c1ccccc1` [Tranylcypromine hemisulfate], for which the proliferation was -0.212 (inactive).

For `CCC(=O)CCCCC[C@@H]1NC(=O)[C@H]2CCCCN2C(=O)[C@H]([C@@H](C)CC)NC(=O)[C@H](Cc2cn(OC)c3ccccc23)NC1=O` [Apicidin], the proliferation was -0.149 (inactive).

Take `N#CC(C#N)=Cc1ccc([N+](=O)[O-])c(O)c1`: the proliferation was -0.571 (inactive).

For the compound `N#CC(C#N)=Cc1ccc(O)c(O)c1`, the proliferation was 0.456 (inactive).

Still in this assay, the particulars now being: donor: 1; 5 µM; library: ENZO Libraries; 4 days.
Consider `N#CC(C#N)=Cc1cc(O)c(O)c(O)c1`, for which the proliferation was -0.000622 (inactive).

Take `N#CC(C#N)=Cc1cc(O)c(O)c([N+](=O)[O-])c1`: the proliferation is -0.101 (inactive).

`NCCc1ccc(S(=O)(=O)F)cc1`: the proliferation was -0.0822 (inactive).

Turning to `N#C/C(=C\c1ccc(O)c(O)c1)C(N)=S`, the proliferation was -0.285 (inactive).

As to `Cc1cc(O)c2c(=O)c3c(O)cc(O)c4c5c(O)cc(O)c6c(=O)c7c(O)cc(C)c8c1c2c(c34)c(c78)c65` [Hypericin], the proliferation was -0.261 (inactive).

As for `COC[C@H]1OC(=O)c2coc3c2[C@@]1(C)C1=C(C3=O)[C@@H]2CCC(=O)[C@@]2(C)C[C@H]1OC(C)=O` [Wortmannin], the proliferation is -0.831 (inactive).

For `CC(=O)Oc1ccc(/C=C/c2cc(OC(C)=O)cc(OC(C)=O)c2)cc1` [Triacetylresveratrol], the proliferation was 4.6 (active).

For the compound `C/C(O)=C(\C#N)C(=O)Nc1cc(Br)ccc1Br`, the proliferation was 0.228 (inactive).

On to `CC(=O)c1c(O)c(C)c(O)c(Cc2c(O)c3c(c(C(=O)/C=C/c4ccccc4)c2O)OC(C)(C)C=C3)c1O` [Rottlerin], for which the proliferation was -0.384 (inactive).

With `N[C@@H]1C[C@H]1c1ccccc1.N[C@H]1C[C@@H]1c1ccccc1` [Tranylcypromine hemisulfate], the proliferation is -0.48 (inactive).

In the case of `CCC(=O)CCCCC[C@@H]1NC(=O)[C@H]2CCCCN2C(=O)[C@H]([C@@H](C)CC)NC(=O)[C@H](Cc2cn(OC)c3ccccc23)NC1=O` [Apicidin], the proliferation is -0.303 (inactive).

Regarding `N#CC(C#N)=Cc1ccc([N+](=O)[O-])c(O)c1`, the proliferation is -0.0791 (inactive).

With `N#CC(C#N)=Cc1ccc(O)c(O)c1`, the proliferation is 0.134 (inactive).

For the origin of these results see the supplement of paper PMC12045047.
